From paper PMC4081100, “A DNA-binding-site landscape and regulatory network analysis for NAC transcription factors in Arabidopsis thaliana” come the findings set out here.

Holding throughout (assay): universal protein binding microarray (PBM); transcription factors of Arabidopsis thaliana; high values mean tight binding
Common to all, as to settings: protein: recombinant; tags: GST; chain copies: 2; dsDNA, one strand shown

One assay addresses T1, GST-ANAC092(1-176) (Arabidopsis thaliana, UniProt Q9FKA0 1-176).
T1 sequence: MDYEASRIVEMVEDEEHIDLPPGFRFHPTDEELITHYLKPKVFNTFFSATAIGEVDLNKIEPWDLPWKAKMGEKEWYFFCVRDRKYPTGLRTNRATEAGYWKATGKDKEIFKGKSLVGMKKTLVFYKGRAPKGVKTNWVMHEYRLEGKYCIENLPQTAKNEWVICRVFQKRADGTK
Put shortly: (§1)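 Cells were induced to make GST-tagged NAC-domain, full-length or DNA-binding-domain proteins, and zinc acetate was added for zinc-finger proteins. These proteins were purified on glutathione–Sepharose 4B, quantified by A280 or anti-GST western blot, and applied in duplicate at 200 to 500 nM final to custom all-10-mer Agilent 4 × 180K arrays that primer extension had made double-stranded. Binding is given as the normalised enrichment score (E-score) for scored gapped and ungapped 8-mers.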

In the next assay the target is GST-NTL6(1-168) (Arabidopsis thaliana, UniProt Q9SCK6 1-168). Put shortly:
as §1

The next assay concerns the target T2, GST-ANAC055(1-171) (Arabidopsis thaliana, UniProt Q9LDY8 1-171).
T2 sequence: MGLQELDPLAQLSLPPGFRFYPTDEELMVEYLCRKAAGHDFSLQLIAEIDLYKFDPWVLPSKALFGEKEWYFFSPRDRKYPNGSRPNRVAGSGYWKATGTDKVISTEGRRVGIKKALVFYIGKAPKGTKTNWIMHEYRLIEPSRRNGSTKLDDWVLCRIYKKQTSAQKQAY
The essentials: as §1

In a further assay the target is T3, GST-ATAF1 NAC domain (Arabidopsis thaliana, UniProt Q39013 7-158).
T3 sequence: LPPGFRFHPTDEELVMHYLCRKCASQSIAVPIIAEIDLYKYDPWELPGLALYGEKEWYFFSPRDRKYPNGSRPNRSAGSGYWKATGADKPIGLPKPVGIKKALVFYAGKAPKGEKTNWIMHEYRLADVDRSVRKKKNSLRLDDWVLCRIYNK
Put shortly: as §1

Assay [1] has as its target T4, GST-ANAC092(1-285) full length (Arabidopsis thaliana, UniProt Q9FKA0 1-285).
T4 sequence: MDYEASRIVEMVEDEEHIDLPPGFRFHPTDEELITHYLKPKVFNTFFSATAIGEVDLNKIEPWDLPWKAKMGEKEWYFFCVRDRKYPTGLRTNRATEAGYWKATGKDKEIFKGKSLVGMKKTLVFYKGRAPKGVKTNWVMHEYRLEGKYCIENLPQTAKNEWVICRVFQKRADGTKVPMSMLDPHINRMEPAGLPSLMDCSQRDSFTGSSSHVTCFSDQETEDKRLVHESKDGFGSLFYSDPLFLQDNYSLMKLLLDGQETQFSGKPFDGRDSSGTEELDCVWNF
The essentials: as §1

The next assay deals with T5, GST-NAP(1-166) (Arabidopsis thaliana, UniProt O49255 1-166).
T5 sequence: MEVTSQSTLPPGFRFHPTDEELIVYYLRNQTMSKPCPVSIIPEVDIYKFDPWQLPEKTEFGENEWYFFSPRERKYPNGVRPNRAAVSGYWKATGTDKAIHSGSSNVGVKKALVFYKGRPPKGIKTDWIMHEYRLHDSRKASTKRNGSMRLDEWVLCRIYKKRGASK
Put shortly:
as §1

The target of another assay is T6, GST-NST2(1-184) (Arabidopsis thaliana, UniProt Q9M274 1-184).
T6 sequence: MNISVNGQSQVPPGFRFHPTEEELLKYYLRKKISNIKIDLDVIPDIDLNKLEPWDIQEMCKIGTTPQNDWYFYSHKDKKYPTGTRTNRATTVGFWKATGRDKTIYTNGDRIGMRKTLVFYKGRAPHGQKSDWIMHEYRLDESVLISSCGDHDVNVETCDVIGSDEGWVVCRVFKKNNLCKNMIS
Put shortly: as §1

For a further assay, the target named is T7, GST-SND1(1-203) (Arabidopsis thaliana, UniProt Q9LPI7 1-203).
T7 sequence: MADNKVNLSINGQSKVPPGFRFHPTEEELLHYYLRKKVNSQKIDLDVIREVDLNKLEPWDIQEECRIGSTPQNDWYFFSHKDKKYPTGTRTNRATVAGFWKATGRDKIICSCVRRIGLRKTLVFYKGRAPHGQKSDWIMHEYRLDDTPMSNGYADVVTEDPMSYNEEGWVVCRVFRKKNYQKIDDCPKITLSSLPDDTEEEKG
Put shortly: as §1

A further assay concerns the target T8, GST-VND3 NAC domain (Arabidopsis thaliana, UniProt Q9FH59 12-162).
T8 sequence: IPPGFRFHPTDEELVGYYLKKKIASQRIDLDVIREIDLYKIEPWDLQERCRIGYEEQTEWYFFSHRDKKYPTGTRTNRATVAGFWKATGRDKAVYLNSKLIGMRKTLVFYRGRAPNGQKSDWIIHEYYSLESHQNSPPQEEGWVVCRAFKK
The essentials:
as §1

The target of a further assay is T9, GST-VND7 NAC domain (Arabidopsis thaliana, UniProt Q9C8W9 9-158).
T9 sequence: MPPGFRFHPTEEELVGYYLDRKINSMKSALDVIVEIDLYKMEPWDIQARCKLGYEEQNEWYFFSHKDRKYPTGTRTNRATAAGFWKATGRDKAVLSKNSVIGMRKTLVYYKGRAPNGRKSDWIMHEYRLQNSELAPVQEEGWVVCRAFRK
Put shortly: as §1

The next assay addresses T10, GST-ANAC019 NAC domain (Arabidopsis thaliana, UniProt Q9C932 14-162).
T10 sequence: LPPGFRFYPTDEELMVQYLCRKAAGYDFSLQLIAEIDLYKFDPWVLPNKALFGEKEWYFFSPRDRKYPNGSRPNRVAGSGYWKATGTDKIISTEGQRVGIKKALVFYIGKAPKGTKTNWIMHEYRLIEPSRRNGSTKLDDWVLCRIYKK
The essentials:
as §1

The target of a further assay is T11, GST-NTL8 NAC domain (Arabidopsis thaliana, UniProt Q9XIN7 14-156).
T11 sequence: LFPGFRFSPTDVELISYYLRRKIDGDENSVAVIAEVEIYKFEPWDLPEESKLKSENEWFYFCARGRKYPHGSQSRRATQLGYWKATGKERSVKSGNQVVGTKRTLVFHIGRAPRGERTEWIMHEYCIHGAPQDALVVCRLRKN
Put shortly: as §1

Sequence of GST-NTL6(1-168) (Q9SCK6 1-168): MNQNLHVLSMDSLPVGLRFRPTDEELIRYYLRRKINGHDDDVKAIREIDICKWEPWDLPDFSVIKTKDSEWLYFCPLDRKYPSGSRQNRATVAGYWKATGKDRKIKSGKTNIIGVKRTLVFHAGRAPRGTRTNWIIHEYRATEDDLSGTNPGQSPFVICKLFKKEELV

As for TATCGTAA, the binding signal with GST-ANAC092(1-176) came out at 0.2 E-score; with GST-NTL6(1-168), 0.146 E-score; with GST-ANAC055(1-171) it was 0.0984 E-score; with GST-ATAF1 NAC domain, 0.188 E-score; in assay [1], 0.337 E-score; with GST-NAP(1-166) it was 0.0786 E-score. The binding signal with GST-NST2(1-184) was 0.282 E-score; with GST-SND1(1-203), 0.418 E-score; with GST-VND3 NAC domain, 0.143 E-score; in the assay with GST-VND7 NAC domain, 0.236 E-score.
In the case of TGGAGTAA, the binding signal is 0.319 E-score in the assay with GST-ANAC092(1-176); 0.105 E-score with GST-NTL6(1-168); 0.128 E-score with GST-ANAC055(1-171); 0.11 E-score with GST-ATAF1 NAC domain; 0.342 E-score in [1]; 0.317 E-score with GST-NST2(1-184). The results for the binding signal in the assay with GST-SND1(1-203), with GST-VND3 NAC domain and with GST-VND7 NAC domain were 0.454 E-score, 0.0609 E-score and 0.131 E-score, respectively.
With AGGGTAAG, the binding signal in the assay with GST-ANAC092(1-176) was 0.0785 E-score; with GST-NTL6(1-168), 0.245 E-score; in the assay with GST-ANAC019 NAC domain, 0.0566 E-score; in the assay with GST-NAP(1-166), 0.0509 E-score; with GST-NST2(1-184) it was 0.0565 E-score; with GST-NTL8 NAC domain, 0.429 E-score. The binding signal in the assay with GST-SND1(1-203) worked out at 0.111 E-score; in the assay with GST-VND3 NAC domain, 0.0682 E-score; with GST-VND7 NAC domain it was 0.0597 E-score.
As to CTAGGAAA, the binding signal was 0.146 E-score in the assay with GST-ANAC092(1-176); 0.188 E-score with GST-NTL6(1-168); 0.18 E-score in the assay with GST-ANAC019 NAC domain; 0.214 E-score with GST-ANAC055(1-171); 0.167 E-score in the assay with GST-ATAF1 NAC domain; 0.0932 E-score in assay [1]. In addition, the binding signal was found to be 0.187 E-score in the assay with GST-NST2(1-184); 0.425 E-score with GST-NTL8 NAC domain; 0.145 E-score with GST-SND1(1-203); 0.219 E-score in the assay with GST-VND3 NAC domain; 0.13 E-score with GST-VND7 NAC domain.
Regarding AGCGTAAG, the binding signal amounted to 0.191 E-score with GST-ANAC092(1-176); 0.0608 E-score with GST-NTL6(1-168); 0.0588 E-score with GST-ANAC055(1-171); 0.0897 E-score in the assay with GST-ATAF1 NAC domain; 0.312 E-score in [1]; 0.172 E-score with GST-NST2(1-184). Moreover, the binding signal in the assay with GST-NTL8 NAC domain came to 0.0559 E-score; in the assay with GST-SND1(1-203), 0.4 E-score; with GST-VND3 NAC domain, 0.131 E-score; with GST-VND7 NAC domain, 0.141 E-score.
On to TAAGGAAA, for which the binding signal in the assay with GST-ANAC092(1-176) came to 0.212 E-score; with GST-NTL6(1-168), 0.478 E-score; with GST-ANAC055(1-171) it was 0.109 E-score; with GST-ATAF1 NAC domain, 0.157 E-score; in assay [1], 0.252 E-score; in the assay with GST-NAP(1-166), 0.0748 E-score. The binding signal was 0.152 E-score in the assay with GST-NST2(1-184); 0.424 E-score with GST-NTL8 NAC domain; 0.334 E-score in the assay with GST-SND1(1-203); 0.16 E-score in the assay with GST-VND3 NAC domain; 0.0908 E-score with GST-VND7 NAC domain.
Turning to AAGCAAAC, the binding signal turned out to be 0.331 E-score with GST-ANAC092(1-176); 0.359 E-score with GST-NTL6(1-168); 0.194 E-score with GST-ANAC055(1-171); 0.137 E-score with GST-ATAF1 NAC domain; 0.355 E-score in assay [1]; 0.119 E-score with GST-NAP(1-166). Also, the binding signal with GST-NST2(1-184) came to 0.31 E-score; in the assay with GST-NTL8 NAC domain, 0.336 E-score; with GST-SND1(1-203), 0.401 E-score; with GST-VND3 NAC domain it was 0.181 E-score; with GST-VND7 NAC domain it was 0.206 E-score.
Regarding TAAAGCAA, the binding signal turned out to be 0.138 E-score with GST-ANAC092(1-176); 0.134 E-score with GST-NTL6(1-168); 0.293 E-score in assay [1]; 0.262 E-score with GST-NST2(1-184); 0.15 E-score with GST-NTL8 NAC domain; 0.42 E-score with GST-SND1(1-203). In addition, the binding signal stood at 0.135 E-score with GST-VND3 NAC domain and 0.228 E-score with GST-VND7 NAC domain.
